In assay [1] the target is Sphingosine kinase 1 (Homo sapiens) (UniProt Q9NYA1). Conditions: at 1 µM.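 Further: mean SPHK1 inhibition value reported from the GSK PKIS kinase panel screen.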
For assay [2], the target named is T1, Sphingosine kinase 2 (Homo sapiens) (UniProt Q9NRA0).
T1 sequence (whole entry): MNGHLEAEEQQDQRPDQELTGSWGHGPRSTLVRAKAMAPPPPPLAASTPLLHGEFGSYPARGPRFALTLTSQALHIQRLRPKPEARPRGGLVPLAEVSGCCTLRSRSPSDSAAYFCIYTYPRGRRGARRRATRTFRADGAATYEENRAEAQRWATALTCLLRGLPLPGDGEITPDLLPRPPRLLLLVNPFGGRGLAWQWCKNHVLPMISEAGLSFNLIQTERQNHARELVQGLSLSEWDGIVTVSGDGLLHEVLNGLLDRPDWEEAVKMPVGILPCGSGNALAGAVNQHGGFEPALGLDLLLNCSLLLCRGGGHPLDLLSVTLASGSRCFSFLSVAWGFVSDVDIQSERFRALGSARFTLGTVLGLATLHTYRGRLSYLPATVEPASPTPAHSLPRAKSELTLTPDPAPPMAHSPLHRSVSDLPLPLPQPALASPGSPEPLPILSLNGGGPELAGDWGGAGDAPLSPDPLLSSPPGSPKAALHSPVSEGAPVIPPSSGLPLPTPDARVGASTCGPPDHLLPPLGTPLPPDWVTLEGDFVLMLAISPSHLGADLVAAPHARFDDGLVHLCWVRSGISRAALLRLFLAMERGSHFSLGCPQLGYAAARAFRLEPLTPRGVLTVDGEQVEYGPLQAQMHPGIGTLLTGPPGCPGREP
Particulars: at 0.1 µM.

For assay [3], the target named is T1, Sphingosine kinase 2 (Homo sapiens). Particulars: at 1 µM.
Assay [4] concerns the target Casein kinase II subunit alpha (Homo sapiens) (UniProt P68400). Conditions: at 0.1 µM.
Assay [5] shares this target. Particulars: at 1 µM.
Assay [6] addresses T2, Inhibitor of nuclear factor kappa-B kinase subunit alpha (Homo sapiens) (UniProt O15111).
T2 sequence (whole entry): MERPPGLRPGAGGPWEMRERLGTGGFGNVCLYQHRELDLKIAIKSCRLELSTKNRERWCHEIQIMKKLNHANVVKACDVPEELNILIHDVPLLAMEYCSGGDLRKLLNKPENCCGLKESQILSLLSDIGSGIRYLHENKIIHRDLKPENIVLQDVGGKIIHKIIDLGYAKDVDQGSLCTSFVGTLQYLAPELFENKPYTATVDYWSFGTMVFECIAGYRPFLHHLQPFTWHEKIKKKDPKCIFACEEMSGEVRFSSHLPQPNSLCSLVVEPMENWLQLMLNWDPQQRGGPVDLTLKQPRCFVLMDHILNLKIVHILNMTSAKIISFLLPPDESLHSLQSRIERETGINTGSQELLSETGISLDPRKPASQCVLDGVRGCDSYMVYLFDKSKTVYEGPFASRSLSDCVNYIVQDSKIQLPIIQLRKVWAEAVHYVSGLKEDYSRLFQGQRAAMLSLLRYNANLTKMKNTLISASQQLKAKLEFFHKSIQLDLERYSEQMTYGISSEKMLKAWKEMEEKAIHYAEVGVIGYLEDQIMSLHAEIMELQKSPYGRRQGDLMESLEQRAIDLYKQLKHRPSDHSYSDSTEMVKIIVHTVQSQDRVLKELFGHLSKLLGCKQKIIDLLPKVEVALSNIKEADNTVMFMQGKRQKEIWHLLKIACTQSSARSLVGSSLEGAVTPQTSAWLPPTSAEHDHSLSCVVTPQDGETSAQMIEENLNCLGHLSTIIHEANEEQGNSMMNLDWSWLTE
Conditions: at 0.1 µM.

The target in assay [7] is T2, Inhibitor of nuclear factor kappa-B kinase subunit alpha (Homo sapiens). Conditions: at 1 µM.
Assay [8] deals with T3, Inhibitor of nuclear factor kappa-B kinase subunit beta (Homo sapiens) (UniProt O14920).
T3 sequence (whole entry): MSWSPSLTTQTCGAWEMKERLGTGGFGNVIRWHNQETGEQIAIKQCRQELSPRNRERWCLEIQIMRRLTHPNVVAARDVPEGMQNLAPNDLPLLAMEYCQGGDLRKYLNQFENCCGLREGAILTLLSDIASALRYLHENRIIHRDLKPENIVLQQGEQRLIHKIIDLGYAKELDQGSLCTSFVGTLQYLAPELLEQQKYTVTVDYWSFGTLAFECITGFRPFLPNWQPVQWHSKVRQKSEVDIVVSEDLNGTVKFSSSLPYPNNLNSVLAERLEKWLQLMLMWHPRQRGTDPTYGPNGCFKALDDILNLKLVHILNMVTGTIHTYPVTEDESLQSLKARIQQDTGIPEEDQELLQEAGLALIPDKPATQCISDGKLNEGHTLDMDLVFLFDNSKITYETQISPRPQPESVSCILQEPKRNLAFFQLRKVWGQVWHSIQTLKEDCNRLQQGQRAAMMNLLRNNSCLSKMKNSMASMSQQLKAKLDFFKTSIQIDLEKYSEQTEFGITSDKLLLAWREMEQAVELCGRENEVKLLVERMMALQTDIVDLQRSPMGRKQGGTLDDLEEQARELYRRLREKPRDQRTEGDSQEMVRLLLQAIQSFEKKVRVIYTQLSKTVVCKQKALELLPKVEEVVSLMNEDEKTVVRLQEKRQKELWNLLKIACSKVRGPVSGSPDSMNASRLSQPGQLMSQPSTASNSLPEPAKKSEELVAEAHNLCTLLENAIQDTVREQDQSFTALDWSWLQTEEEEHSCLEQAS
Conditions: at 0.1 µM.

Assay [9] deals with T3, Inhibitor of nuclear factor kappa-B kinase subunit beta (Homo sapiens). Conditions: at 1 µM.
The target of assay [10] is T4, Inhibitor of nuclear factor kappa-B kinase subunit epsilon (Homo sapiens) (UniProt Q14164).
T4 sequence (whole entry): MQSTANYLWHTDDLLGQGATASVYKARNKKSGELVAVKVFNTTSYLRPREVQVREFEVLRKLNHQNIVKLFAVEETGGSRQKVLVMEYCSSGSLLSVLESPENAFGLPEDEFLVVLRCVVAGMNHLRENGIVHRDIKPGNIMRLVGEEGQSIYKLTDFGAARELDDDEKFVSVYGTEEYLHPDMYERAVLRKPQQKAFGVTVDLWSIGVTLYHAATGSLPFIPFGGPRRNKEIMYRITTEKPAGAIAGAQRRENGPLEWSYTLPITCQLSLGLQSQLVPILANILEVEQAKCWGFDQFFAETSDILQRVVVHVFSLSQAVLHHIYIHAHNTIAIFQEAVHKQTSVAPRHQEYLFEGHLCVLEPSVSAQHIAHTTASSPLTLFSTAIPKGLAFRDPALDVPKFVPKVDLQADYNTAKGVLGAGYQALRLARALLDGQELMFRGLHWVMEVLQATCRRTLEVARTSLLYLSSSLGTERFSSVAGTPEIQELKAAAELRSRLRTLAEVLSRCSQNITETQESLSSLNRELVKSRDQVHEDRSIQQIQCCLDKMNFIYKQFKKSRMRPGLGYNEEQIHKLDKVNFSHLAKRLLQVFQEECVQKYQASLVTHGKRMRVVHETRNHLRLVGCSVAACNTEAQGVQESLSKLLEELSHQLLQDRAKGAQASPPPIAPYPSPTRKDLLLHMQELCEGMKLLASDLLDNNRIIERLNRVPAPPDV
Particulars: at 0.1 µM.

The target in assay [11] is T4, Inhibitor of nuclear factor kappa-B kinase subunit epsilon (Homo sapiens). Particulars: at 1 µM.
For assay [12], the target named is T5, Serine/threonine-protein kinase Nek1 (Homo sapiens) (UniProt Q96PY6).
T5 sequence (whole entry): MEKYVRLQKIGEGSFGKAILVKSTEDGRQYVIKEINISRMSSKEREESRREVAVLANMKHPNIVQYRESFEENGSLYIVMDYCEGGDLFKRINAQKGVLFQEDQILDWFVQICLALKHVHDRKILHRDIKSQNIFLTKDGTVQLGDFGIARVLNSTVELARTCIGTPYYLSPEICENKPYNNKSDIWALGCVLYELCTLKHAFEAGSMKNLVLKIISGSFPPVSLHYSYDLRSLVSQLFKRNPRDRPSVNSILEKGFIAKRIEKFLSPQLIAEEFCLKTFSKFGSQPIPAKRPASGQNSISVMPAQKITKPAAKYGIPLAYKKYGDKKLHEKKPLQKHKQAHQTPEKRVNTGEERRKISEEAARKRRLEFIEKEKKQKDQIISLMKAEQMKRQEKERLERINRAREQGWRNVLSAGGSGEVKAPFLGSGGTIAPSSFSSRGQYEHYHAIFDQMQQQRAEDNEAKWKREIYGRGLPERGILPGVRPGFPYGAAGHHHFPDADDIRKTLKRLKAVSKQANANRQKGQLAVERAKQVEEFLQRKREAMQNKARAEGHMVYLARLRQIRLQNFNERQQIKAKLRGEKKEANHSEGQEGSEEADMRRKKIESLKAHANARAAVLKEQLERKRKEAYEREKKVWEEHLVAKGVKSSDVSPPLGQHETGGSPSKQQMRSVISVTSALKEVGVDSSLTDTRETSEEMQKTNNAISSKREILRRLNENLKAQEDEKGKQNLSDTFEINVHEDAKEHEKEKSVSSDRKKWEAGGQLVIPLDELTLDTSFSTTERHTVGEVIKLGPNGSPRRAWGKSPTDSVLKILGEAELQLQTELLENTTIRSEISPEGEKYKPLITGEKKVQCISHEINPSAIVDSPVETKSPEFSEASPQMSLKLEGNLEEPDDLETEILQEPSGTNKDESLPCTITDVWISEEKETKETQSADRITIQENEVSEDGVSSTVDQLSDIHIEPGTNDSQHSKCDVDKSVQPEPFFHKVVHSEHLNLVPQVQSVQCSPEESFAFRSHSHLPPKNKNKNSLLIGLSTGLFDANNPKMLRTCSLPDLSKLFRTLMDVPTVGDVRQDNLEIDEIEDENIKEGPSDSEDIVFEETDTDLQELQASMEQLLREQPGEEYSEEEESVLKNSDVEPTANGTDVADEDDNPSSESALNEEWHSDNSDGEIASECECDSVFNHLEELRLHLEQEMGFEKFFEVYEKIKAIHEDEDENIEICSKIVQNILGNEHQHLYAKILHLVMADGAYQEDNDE
Particulars: at 0.1 µM.

The target of assay [13] is T5, Serine/threonine-protein kinase Nek1 (Homo sapiens). Particulars: at 1 µM.
Assay [14] concerns the target T6, Serine/threonine-protein kinase Nek2 (Homo sapiens) (UniProt P51955).
T6 sequence (whole entry): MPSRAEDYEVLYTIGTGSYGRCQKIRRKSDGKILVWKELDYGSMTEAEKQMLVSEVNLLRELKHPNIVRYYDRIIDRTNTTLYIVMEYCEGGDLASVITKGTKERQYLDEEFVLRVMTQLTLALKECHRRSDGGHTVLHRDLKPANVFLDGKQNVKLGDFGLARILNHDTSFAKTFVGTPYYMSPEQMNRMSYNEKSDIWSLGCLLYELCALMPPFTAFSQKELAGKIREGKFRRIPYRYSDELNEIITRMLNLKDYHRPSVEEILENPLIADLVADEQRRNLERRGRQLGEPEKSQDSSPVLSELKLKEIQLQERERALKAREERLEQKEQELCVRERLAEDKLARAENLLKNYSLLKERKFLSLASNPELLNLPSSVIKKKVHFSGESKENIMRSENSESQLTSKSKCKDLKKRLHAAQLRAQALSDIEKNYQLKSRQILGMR
Particulars: at 0.1 µM.

Assay [15] addresses T6, Serine/threonine-protein kinase Nek2 (Homo sapiens). Conditions: at 1 µM.
Assay [16] concerns the target Serine/threonine-protein kinase Nek6 (Homo sapiens) (UniProt Q9HC98). Particulars: at 0.1 µM.
The target is the same in assay [17]. Conditions: at 1 µM.
Assay [18] addresses Serine/threonine-protein kinase Nek7 (Homo sapiens) (UniProt Q8TDX7). Conditions: at 0.1 µM.
Assay [19] has the same target. Conditions: at 1 µM.
Assay [20] deals with T7, Serine/threonine-protein kinase Nek9 (Homo sapiens) (UniProt Q8TD19).
T7 sequence (whole entry): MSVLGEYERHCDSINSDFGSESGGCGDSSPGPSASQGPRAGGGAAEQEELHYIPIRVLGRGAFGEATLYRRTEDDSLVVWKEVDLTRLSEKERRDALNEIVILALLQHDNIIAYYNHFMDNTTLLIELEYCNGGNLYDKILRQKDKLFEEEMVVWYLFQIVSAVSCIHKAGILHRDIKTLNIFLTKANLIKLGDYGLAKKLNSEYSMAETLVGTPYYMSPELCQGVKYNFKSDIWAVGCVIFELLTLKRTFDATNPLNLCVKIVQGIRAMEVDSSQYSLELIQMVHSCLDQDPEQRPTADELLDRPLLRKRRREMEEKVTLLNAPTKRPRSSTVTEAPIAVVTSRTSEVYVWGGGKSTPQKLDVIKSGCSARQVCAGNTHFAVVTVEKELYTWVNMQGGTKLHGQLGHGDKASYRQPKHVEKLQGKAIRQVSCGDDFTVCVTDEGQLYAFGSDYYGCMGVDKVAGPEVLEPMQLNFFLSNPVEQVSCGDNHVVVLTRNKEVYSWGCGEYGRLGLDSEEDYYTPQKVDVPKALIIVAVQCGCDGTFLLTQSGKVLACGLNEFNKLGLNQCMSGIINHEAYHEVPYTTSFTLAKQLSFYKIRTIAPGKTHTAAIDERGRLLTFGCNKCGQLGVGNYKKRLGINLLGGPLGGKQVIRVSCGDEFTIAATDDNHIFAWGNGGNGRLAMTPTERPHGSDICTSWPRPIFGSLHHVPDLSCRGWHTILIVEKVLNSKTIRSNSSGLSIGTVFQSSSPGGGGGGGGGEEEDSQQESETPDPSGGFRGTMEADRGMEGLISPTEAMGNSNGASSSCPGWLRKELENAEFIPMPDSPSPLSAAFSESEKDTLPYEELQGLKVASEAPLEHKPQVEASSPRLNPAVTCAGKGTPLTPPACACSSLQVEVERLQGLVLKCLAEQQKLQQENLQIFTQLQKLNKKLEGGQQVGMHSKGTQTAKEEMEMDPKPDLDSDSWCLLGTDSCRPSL
Particulars: at 0.1 µM.

The structures appear in SMILES notation.

Serine/threonine-protein kinase Nek6 (Homo sapiens), sequence (Q9HC98 whole entry): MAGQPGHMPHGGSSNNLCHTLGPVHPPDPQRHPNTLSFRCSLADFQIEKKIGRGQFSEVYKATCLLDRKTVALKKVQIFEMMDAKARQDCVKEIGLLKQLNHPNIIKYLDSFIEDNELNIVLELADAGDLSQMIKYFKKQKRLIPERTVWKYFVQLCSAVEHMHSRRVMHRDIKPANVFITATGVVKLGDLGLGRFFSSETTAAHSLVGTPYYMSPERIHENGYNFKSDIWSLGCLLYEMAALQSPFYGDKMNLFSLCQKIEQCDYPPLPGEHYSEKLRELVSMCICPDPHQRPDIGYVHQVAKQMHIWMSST
Serine/threonine-protein kinase Nek7 (Homo sapiens), sequence (Q8TDX7 whole entry, looked up): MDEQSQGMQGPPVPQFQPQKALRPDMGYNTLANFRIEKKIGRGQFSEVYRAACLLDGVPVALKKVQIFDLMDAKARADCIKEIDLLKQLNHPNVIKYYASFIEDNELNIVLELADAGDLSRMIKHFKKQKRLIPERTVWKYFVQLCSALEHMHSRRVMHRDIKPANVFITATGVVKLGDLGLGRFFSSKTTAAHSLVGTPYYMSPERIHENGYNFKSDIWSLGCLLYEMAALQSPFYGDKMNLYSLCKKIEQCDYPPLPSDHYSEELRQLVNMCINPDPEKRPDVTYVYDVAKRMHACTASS
Casein kinase II subunit alpha (Homo sapiens), sequence (P68400 whole entry, looked up): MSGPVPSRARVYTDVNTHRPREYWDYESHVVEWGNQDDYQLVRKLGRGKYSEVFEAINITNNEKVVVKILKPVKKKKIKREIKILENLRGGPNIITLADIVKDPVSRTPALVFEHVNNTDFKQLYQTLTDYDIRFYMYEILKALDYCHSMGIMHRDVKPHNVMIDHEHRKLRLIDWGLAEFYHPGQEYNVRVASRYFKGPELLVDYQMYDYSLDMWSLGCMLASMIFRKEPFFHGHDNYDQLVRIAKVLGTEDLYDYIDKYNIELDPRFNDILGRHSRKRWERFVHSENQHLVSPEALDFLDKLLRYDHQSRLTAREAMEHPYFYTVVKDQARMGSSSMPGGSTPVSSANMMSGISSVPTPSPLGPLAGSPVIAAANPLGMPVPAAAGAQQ
Sphingosine kinase 1 (Homo sapiens), sequence (Q9NYA1 whole entry): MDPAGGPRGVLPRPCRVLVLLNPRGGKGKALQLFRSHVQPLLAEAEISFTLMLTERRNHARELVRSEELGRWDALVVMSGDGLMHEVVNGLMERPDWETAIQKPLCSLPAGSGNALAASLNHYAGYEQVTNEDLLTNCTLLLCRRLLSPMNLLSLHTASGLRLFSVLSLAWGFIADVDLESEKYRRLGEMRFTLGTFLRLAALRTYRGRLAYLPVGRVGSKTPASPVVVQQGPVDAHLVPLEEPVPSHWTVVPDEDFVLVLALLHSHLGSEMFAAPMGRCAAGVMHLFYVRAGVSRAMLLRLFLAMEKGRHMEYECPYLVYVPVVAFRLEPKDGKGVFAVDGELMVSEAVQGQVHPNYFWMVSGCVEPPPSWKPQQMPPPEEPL

With `CS(=O)(=O)CCNCc1ccc(-c2ccc3ncnc(Nc4ccc(OCc5ccccc5)cc4)c3c2)o1`, the inhibition (as a rule, the relative decrease from the control value, in per cent) in assay [1] is -3.83%; in assay [2], -0.85%; in [3], 0.16%; in assay [4], 9.29%; in assay [5], 3.86%; in [6] it was 4.92%. Also, the inhibition came to 3.98% in assay [7]; 5.26% in assay [8]; 5.3% in assay [9]; 5.66% in [10]; 4.6% in [11]; 2.22% in assay [12]. The inhibition in assay [13] was found to be 2.22%; in [14] it was 4.68%; in assay [15], 3.32%; in assay [16], 2.28%; in assay [17], 3.11%; in [18] it was 2.47%. Further, the inhibition in assay [19] was determined as 3.65%; in assay [20], 5.77%.

For the origin of these results see ChEMBL document CHEMBL1961873, “Compounds: GSK PKIS; Assays: Nanosyn kinase panel” (2012).
